Assay outcomes from PubChem BioAssay.
An excerpt weighted towards active compounds, which were near 2.1% of everything screened.
Ba/F3 V617F tox = lowers viability of Ba/F3 cells expressing EpoR and JAK2V617F | ATP luminescence | inhibition, % at 5.6 µM | 220,000 compounds, 1.1% hits;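 active = inhibition above the campaign mean plus 3 SD over all tested compounds, cut at about 24% in these data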;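 also: cytokine-independent growth of Ba/F3 cells driven by EpoR plus mutant JAK2; 0% = DMSO-treated cells and 100% = JAK inhibitor I control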
APP 5UTR inh = APP translation inhibition; SH-SY5Y APP 5'UTR-luciferase reporter, luminescence; inhibition, % at 2 µM; 190,000 compounds, 0.82% hits;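 active = inhibition above a set limit, derived from the sample mean plus 3 SD, cut at about 45% in these data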
IEC-6 tox = kills IEC-6 intestinal cells in KLF5 counter-screen. IEC-6 cytotoxicity, luminescence viability. inhibition, % at 5 µM. AID 1825. 290,000 compounds, 0.78% hits; in the data active = inhibition above about 22%;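 also: 0% = plate median of test compound wells and 100% = cytotoxic reference compound wells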
KLF5 inhibitor = suppresses KLF5 promoter-driven expression; DLD-1 KLF5 promoter-luciferase reporter, luminescence; inhibition, % at 5 µM; 290,000 compounds, 0.23% hits;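 active = inhibition above a per-plate limit of that plate's mean compound inhibition plus 3 SD, cut at about 60% in these data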;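 also: 0% = DMSO wells and 100% = LY294002 at 200 µM; higher means less KLF5 promoter-driven luciferase light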
aSyn UTR inh = 5' untranslated region of α-synuclein, MLPCN primary screen; alpha-synuclein 5'UTR reporter, inhibitor activity; inhibition, % (tested at 7.5 µM); 300,000 compounds, 0.82% hits; in the data active = inhibition above about 60%;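 also: H4 neuroglioblastoma cells stably carrying SNCA 5'UTR luciferase fusion; 0% = DMSO wells and 100% = positive control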
BaF3 tox = parental Ba/F3 viability inhibition as JAK2V617F counter-screen. inhibition, % at 5.6 µM. CellTiter-Glo ATP luminescence. 220,000 compounds, 1.1% hits;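 active = inhibition above a per-campaign cutoff, the mean inhibition of all tested compounds plus 3 SD, cut at about 27% in these data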;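 also: 0% = DMSO wells and 100% = JAK Inhibitor I control wells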
An asterisk follows results filed as active; . = no result given.

SMILES	Ba/F3 V617F tox	APP 5UTR inh	IEC-6 tox	KLF5 inhibitor	aSyn UTR inh	BaF3 tox
COc1ccccc1/C=N/n1cnnc1	-1.8	-4.4	2.3	7.9	3.4	-0.2
Cc1ccc(S(=O)(=O)Nc2ccc(NC(=O)Nc3ccc(F)cc3F)cc2)cc1	0.0	-19.4	0.7	-1.8	78.5*	6.6
Cc1nn(-c2ccc(Cl)cc2)c(=O)c2c(C)noc12	-4.1	.	-4.4	-23.2	15.9	-5.7
CCCCCCCc1ccc(-c2ccc(O)cc2)nc1	-0.8	-26.6	-5.8	-54.6	-27.6	4.0
O=C(N/N=C/c1cc(Br)ccc1O)c1ccccc1Cl	-1.6	40.6	4.7	14.3	67.1*	3.0
C=Cc1ccc(Cn2nc(-c3ccc(C)cc3)ccc2=O)cc1	.	.	3.3	-28.9	-2.3	.
COc1ccc(-c2cc(=O)c3c(OC)c(OC)c(OC)c(OC)c3o2)cc1OC	3.6	7.5	1.0	-18.6	28.6	-3.5
CCn1c(SCC(=O)N2CCN(c3ccccc3)CC2)nc2c([nH]c3ccccc32)c1=O	.	.	5.3	-14.1	14.5	.
CC(C)c1ccc(CN2CCN(C(=O)CCl)CC2)cc1	46.3*	-2.5	6.3	-5.0	.	0.1
Cn1ncc(Br)c1NC(=O)Nc1ccc(OC(F)(F)F)cc1	3.6	.	11.2	15.0	8.2	31.8*
COc1ccc(CC(=O)Nc2cccnc2)cc1	.	.	-0.7	-14.7	-2.4	.
COc1ccc(CCNC(=O)C2CCN(S(=O)(=O)c3ccc(C)cc3)CC2)cc1	.	.	3.7	-36.8	28.1	.
COc1ccccc1C(=O)Nc1ccc2c(c1)nc(CCNC(C)=O)n2C	2.5	-63.2	-1.2	-53.0	-72.5	6.3
O=C(Nc1ccc(S(=O)(=O)NC2=NCCCCC2)cc1)c1cc(S(=O)(=O)N2CCOCC2)ccc1F	.	.	3.2	-23.0	6.4	.
Nc1ccc(C(=O)N/N=C/c2cn(Cc3ccc(F)cc3)c3ccccc23)cc1	.	.	12.8	-42.2	64.3*	.
O=C(c1nn2c(C(F)(F)F)cc(-c3cccs3)nc2c1Br)N1CCCc2ccccc21	1.2	-11.6	-0.3	-16.4	82.2*	7.4
COC(=O)C1=C(N)Oc2cc(N(C)C)ccc2C1c1ccccc1OC (centres undefined)	-3.8	66.3*	3.0	-6.3	82.8*	4.9
N=c1c2c(-c3ccccc3)c(-c3ccccc3)n(Cc3ccco3)c2ncn1Cc1ccccc1	0.1	-3.3	2.6	-3.0	17.1	0.8
O=C1CN(S(=O)(=O)c2ccc([N+](=O)[O-])cc2)CC(=O)N1	.	.	-5.3	-12.3	14.3	.
Nc1nn(-c2ccccc2)c(N)c1N=Nc1ccc2c(c1)OCO2	77.6*	-91.8	57.9*	-64.3	-42.2	64.4*
COC(=O)c1cn(NC(=O)C2CCC(C)CC2)c(=O)c2ccccc12 (centres undefined)	4.0	-14.8	6.3	24.1	17.4	3.0
COc1ccc(-c2cn(-c3ccccc3)c3[n+]2CCS3)cc1	75.7*	4.7	10.3	-12.9	-7.0	66.6*
O=C(Nc1nc2ccccc2[nH]1)NC1CCCCC1	.	.	-1.3	-85.3	-4.4	.
CC(C)C(=O)N1CCN(c2ccc(NC(=O)c3ccc([N+](=O)[O-])o3)cc2Cl)CC1	10.1	96.1*	5.5	-13.7	.	-8.7
Nc1cc(=O)[nH]c(SCCSc2cc(Cl)ccc2Cl)n1	.	.	-2.2	-12.2	49.5	.
SMILES	Ba/F3 V617F tox	APP 5UTR inh	IEC-6 tox	KLF5 inhibitor	aSyn UTR inh	BaF3 tox
Fc1ccc(N2CN(Cc3cccnc3)CNC2=S)cc1	-2.6	.	-0.3	-2.0	.	0.9
Cc1ccc2c(CN(C)Cc3cccc(F)c3)cc(=O)oc2c1	.	.	14.1	-102.7	-123.6	.
CC(=O)c1cccc(N(CC(=O)NC2CCCCC2)C(=O)CNC(=O)c2cccs2)c1	.	.	1.8	-4.7	3.5	.
Nc1nonc1-n1nnc(C(=O)N/N=C/c2cc(Br)cs2)c1-c1ccccc1	.	.	5.4	5.6	-12.8	.
O=C(Nc1ccccc1C(=O)O)/C(=C/c1ccc(Cl)cc1Cl)NC(=O)c1ccco1	.	.	1.5	1.7	-13.6	.
COc1cccc(C(=O)N/N=C(/CCC(=O)O)c2ccccc2)c1	-0.1	-2.7	12.0	-6.7	-32.4	5.5
Cc1nnc(N/N=C/c2ccc(Br)cc2)n1N	.	.	-1.5	-34.9	-11.2	.
O=C(Nc1cccc(C(F)(F)F)c1)Nc1ccc(N2CCCC2)c(S(=O)(=O)Nc2ccccc2Cl)c1	-4.2	-10.9	1.8	-4.3	92.7*	1.9
O=C(O)c1cc(C2CC2)nc2ccccc12	4.9	19.0	-1.8	-11.3	1.6	11.3
Cc1ccc(S(=O)(=O)N(C)C)cc1NC(=O)COC(=O)c1sc2cc(Cl)ccc2c1Cl	2.2	.	1.3	-28.2	-2.3	3.4
COC(=O)C(C)NS(=O)(=O)c1ccc(NC(C)=O)cc1 (centres undefined)	4.8	-21.4	25.8*	1.2	9.9	5.0
CC1=CC(C)(C)N2C(=O)C3(N=C(N)NC(Nc4ccccc4)=N3)c3cc(C)cc1c32 (centres undefined)	44.3*	-10.0	13.8	-8.2	-21.2	42.0*
O=C(CN(Cc1ccccc1)S(=O)(=O)c1ccccc1)N/N=C/c1ccc([N+](=O)[O-])cc1	0.6	10.0	-4.8	-15.7	7.9	95.0*
CC(=O)Nc1ncc(Cc2cccc(Cl)c2)s1	34.0*	13.0	-0.6	1.9	3.6	28.1*
COc1ccc(-c2nn(-c3ccccc3)cc2C(=O)NC(=S)NNC(=O)c2ccncc2)cc1	5.1	49.9*	24.7*	19.9	72.5*	3.6
COc1ccc(OCc2cccc(C(=O)O)c2)cc1	.	.	.	.	127.6*	.
O=C(Nc1ccc(F)cc1Cl)C1CCN(C(=O)Nc2ccccc2)CC1	.	.	1.0	-1.2	-13.1	.
CCCCSc1nc(C)cc(SCC(=O)N/N=C/c2cccc(OC)c2O)n1	2.0	43.3	0.3	24.1	81.1*	9.0
c1cnc2ccc(C(c3nnnn3C3CCCCC3)N3CCN(C4CCCCC4)CC3)cc2c1 (centres undefined)	36.6*	9.4	-5.5	-10.2	6.1	33.1*
N#CC1=C(N)Oc2c(ccc3ccccc23)C1c1cccs1 (centres undefined)	-0.2	-16.6	1.9	-37.8	110.2*	5.3
COc1ccc(N2C(C(C)=O)=NN(c3ccccc3)C2c2cccs2)cc1 (centres undefined)	25.2*	4.9	1.5	-63.8	.	48.0*
Cc1ccc2nc(CSc3nc(C)ccc3C#N)[nH]c2c1	2.3	-92.7	-4.6	-4.5	79.3*	4.2
CCCCNC(=O)N1CCCN(c2ccc(C#N)cn2)CC1	.	.	-4.7	10.9	5.1	.
COc1cc(-c2noc(C3CCCN(C(=O)c4c(F)cccc4F)C3)n2)cc(OC)c1OC (centres undefined)	.	.	0.5	-27.4	12.1	.
COc1ccccc1NS(=O)(=O)c1cccs1	-2.6	-2.8	3.4	-32.8	24.5	0.5
N#Cc1cccc(NC(=O)Cn2cnc(S(=O)(=O)N3CCCC3)c2)c1	.	.	-5.0	-4.3	-19.0	.
Cc1c(N)cc[n+](CC(=O)c2ccccc2)c1C	80.7*	19.7	-0.3	-1.8	-11.6	63.2*
c1ccc(C[n+]2cccc(-c3ccccc3)c2)cc1	65.2*	16.1	-5.2	-5.9	-28.0	63.6*
